Compound activity from PubChem.
Many of the other results were omitted from the sample, so hits are more common in it than they were.
BL2 CD40 inh = inhibitors of CD40-induced NF-kB signaling, primary screen, BL2 cells, luciferase reporter, single point; inhibition, % at 10 µM; 83,000 tested, 0.94% active; CD40L-induced, 4 h; AID 1053188, 2014;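 active = mean inhibition of at least 50% with a set share of replicates also reaching that level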;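 also: 0% = neutral control wells and 100% = IKK inhibitor VII at 50 µM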
The depositor's hits bear a star; [ ] = dose if it differs, or a comment.

What do the screens show for `CCCNC(=O)N1C[C@@H]2N[C@H](C1)C2c1ccc(-c2cccc(OC)c2)cc1` (some centres undefined)?
BL2 CD40 inh: -2

Results for C[C@@H]1CN([C@@H](C)CO)C(=O)c2c(c3ccccc3n2C)-c2ccccc2CO[C@H]1CN(C)S(=O)(=O)c1ccsc1 ?
BL2 CD40 inh: 7

What do the screens show for `C[C@@H]1CN([C@@H](C)CO)C(=O)c2ccccc2-c2ccccc2CO[C@H]1CN(C)S(=O)(=O)c1ccc(C#N)cc1`?
BL2 CD40 inh: 5

Results for COC(=O)C(CC(C)C)NC(=O)C(N)Cc1ccccc1 (centres undefined) ?
BL2 CD40 inh: 12

Results for Cc1cc(-c2nc3ccccc3o2)c2ccccc2n1 ?
BL2 CD40 inh: -29

How did O=C(c1ccc2c(c1)OCO2)N1C[C@H]2[C@@H](c3ccccc31)[C@@H](CO)N2Cc1ccccc1Cl do in these assays?
BL2 CD40 inh: 2[25 µM]

How did COc1cc(C(=O)O[C@H]2CC(C)=CC[C@@]3(C)CC[C@@](O)(C(C)C)[C@H]23)ccc1O do in these assays?
BL2 CD40 inh: 52*

What do the screens show for `Cc1ccc(CONC(=O)c2ccc([N+](=O)[O-])cc2)cc1`?
BL2 CD40 inh: -21

Results for COc1cc(CN2[C@@H]3CNC[C@H]2C3c2ccc(-c3ccc(C)cc3)cc2)cc(OC)c1 (some centres undefined) ?
BL2 CD40 inh: -5[25 µM]

Results for COc1cccc(-c2cn(CC[C@H]3CC[C@@H](NC(=O)CC4CC4)[C@H](CO)O3)nn2)c1 ?
BL2 CD40 inh: -5

What do the screens show for `O=C(C[C@H]1C[C@H]2c3cc(NC(=O)Cc4ccncc4)ccc3O[C@H]2[C@H](CO)O1)NCc1cc(F)ccc1F`?
BL2 CD40 inh: -8[25 µM]

What do the screens show for `C[C@@H]1CN([C@@H](C)CO)C(=O)c2c(c3ccccc3n2C)-c2ccccc2CO[C@H]1CN(C)CC1CCCCC1`?
BL2 CD40 inh: -3[25 µM]

Results for C[C@H]1CN(C)C(=O)Cc2cc(NS(C)(=O)=O)ccc2O[C@H]1CN(C)C ?
BL2 CD40 inh: -3

What do the screens show for `C[C@H](CO)N1C[C@H](C)[C@@H](CN(C)S(=O)(=O)c2ccccc2)OCCCC[C@H](C)Oc2ccc(NS(=O)(=O)c3ccc(Cl)cc3)cc2C1=O`?
BL2 CD40 inh: 6

What do the screens show for `Nc1c(C(=O)N2CCCC2)sc2nc3c(cc12)CCCCCC3`?
BL2 CD40 inh: -97

How did C[C@H]1CN([C@@H](C)CO)C(=O)c2c(c3ccccc3n2C)-c2ccccc2CO[C@H]1CN(C)Cc1cccc(C(F)(F)F)c1 do in these assays?
BL2 CD40 inh: 10[25 µM]

Results for CC(=O)Nc1ccc(S(=O)(=O)N(CCCN2CCOCC2)Cc2cccs2)cc1 ?
BL2 CD40 inh: 3

Results for CC(=O)c1sc2ccccc2c1OC(=O)c1ccco1 ?
BL2 CD40 inh: -6

How did COc1ccccc1C#Cc1ccc([C@H]2[C@@H](C#N)N(C(=O)C3CCC3)[C@@H]2CO)cc1 do in these assays?
BL2 CD40 inh: -7[25 µM]

Results for O=C(NCCc1ccccc1)c1cccc(N2CCCC2=O)c1 ?
BL2 CD40 inh: 71*

Results for CCC(=O)N1[C@H](CO)[C@@H](c2ccccc2)C12CN(C(=O)CN1CCOCC1)C2 ?
BL2 CD40 inh: -7[25 µM]

What do the screens show for `C[C@@H]1CN([C@H](C)CO)C(=O)c2c(c3ccccc3n2C)-c2ccccc2CO[C@H]1CN(C)Cc1cccc(C(F)(F)F)c1`?
BL2 CD40 inh: 76*[25 µM]

Results for Cc1ccc(S(=O)(=O)N(C)C[C@@H]2OCc3cn(nn3)CCCC(=O)N([C@@H](C)CO)C[C@@H]2C)cc1 ?
BL2 CD40 inh: -3

What do the screens show for `COc1cc2cc(C(=O)Nc3ccc4c(c3)OCCO4)[nH]c2cc1OC`?
BL2 CD40 inh: 60*

Results for CO[C@@H]1CC[C@H]2CCOc3ccc(C#N)cc3C(=O)N(C)[C@H](C)C(=O)N(C)C[C@H]1O2 ?
BL2 CD40 inh: -1[25 µM]

What do the screens show for `C[C@@H]1CN([C@@H](C)CO)C(=O)c2c(c3ccccc3n2C)-c2ccccc2CO[C@@H]1CN(C)Cc1cccc(C(F)(F)F)c1`?
BL2 CD40 inh: 62*[25 µM]

Results for CN(C)C(=O)c1cccc(-c2ccc3c(c2)[C@H]2[C@H](CCN2Cc2nccs2)[C@H](CO)N3)c1 ?
BL2 CD40 inh: -14[25 µM]

What do the screens show for `C[C@@H]1CN([C@@H](C)CO)C(=O)c2ccccc2-c2ccccc2CO[C@@H]1CN(C)Cc1ccccc1`?
BL2 CD40 inh: 15

How did O=C(Nc1ccccc1)c1cn2ccccc2n1 do in these assays?
BL2 CD40 inh: 69*

What do the screens show for `O=C(CN1CCCC1)N1c2ccccc2Sc2ccccc21`?
BL2 CD40 inh: 1

How did O=C(c1cccnc1)N1C[C@@H]2[C@H](c3ccccc31)[C@H](CO)N2C(=O)Nc1ccccc1 do in these assays?
BL2 CD40 inh: 2

Results for C=C1C(=O)OC2C1CCC(C)C1C=CC(=O)C12C (centres undefined) ?
BL2 CD40 inh: 25

Results for Cc1ccccc1S(=O)(=O)N1[C@H](C#N)[C@H](c2ccc(C#CC3CCCCC3)cc2)[C@H]1CO ?
BL2 CD40 inh: 48*

What do the screens show for `O=C1Nc2ccccc2OCc2cn(nn2)CC[C@H]1Cc1ccc(-c2ccccc2)cc1`?
BL2 CD40 inh: -11[25 µM]

What do the screens show for `Cc1ccc(S(=O)(=O)N(C)C[C@@H]2Oc3ccc(NS(=O)(=O)c4ccccc4)cc3C(=O)N([C@H](C)CO)C[C@@H]2C)cc1`?
BL2 CD40 inh: 3

Results for C[C@@H]1CN([C@@H](C)CO)C(=O)CCCn2cc(nn2)CO[C@@H]1CN(C)C(=O)Nc1cccc(Oc2ccccn2)c1 ?
BL2 CD40 inh: -1[25 µM]

Results for C[C@@H]1CN([C@@H](C)CO)C(=O)c2c(c3ccccc3n2C)-c2ccccc2CO[C@@H]1CN(C)Cc1ccccc1C(F)(F)F ?
BL2 CD40 inh: 62*[25 µM]

How did COC(=O)C[C@](O)(CCCC(C)(C)O)C(=O)O[C@@H]1C(OC)=C[C@]23CCCN2CCc2cc4c(cc2[C@H]13)OCO4 do in these assays?
BL2 CD40 inh: 92*[25 µM]

What do the screens show for `O=C(c1ccncc1)N1CC[C@@H]2[C@H](CO)Nc3ccc(-c4ccc(F)cc4)cc3[C@@H]21`?
BL2 CD40 inh: -47[25 µM]

How did COc1cccc(-c2cccc(-c3nc(C(=O)NCC(F)(F)F)cc4c3[C@@H](CCO)N([S@](=O)C(C)(C)C)C4)c2)c1 do in these assays?
BL2 CD40 inh: 5

Results for Cc1nc(Nc2nc3ccccc3o2)nc(C)c1C ?
BL2 CD40 inh: 6

How did CO[C@H]1CN(C)C(=O)c2cc(NC(=O)C3CCC3)ccc2OC[C@@H](C)N(Cc2ccc(F)cc2)C[C@H]1C do in these assays?
BL2 CD40 inh: 1

How did N#C[C@H]1[C@@H](c2ccc(C3=CCCCC3)cc2)[C@@H](CO)N1C(=O)C1CCOCC1 do in these assays?
BL2 CD40 inh: -6

What do the screens show for `Cc1cc(C)c2c(N)c(C(=O)NC3CC3)sc2n1`?
BL2 CD40 inh: -5

How did COc1ccc(C(=O)Nc2ccc3[nH]ccc3c2)cc1 do in these assays?
BL2 CD40 inh: 75*

Results for C[n+]1c2n(c3ccccc31)N=C(c1ccc(-c3ccccc3)cc1)CS2 ?
BL2 CD40 inh: 70*

Results for O=C1c2cccc3cccc(c23)C(=O)N1Cc1cccnc1 ?
BL2 CD40 inh: 4

What do the screens show for `CC[n+]1c(/C=C(/C)SC)sc2ccccc21`?
BL2 CD40 inh: 26

What do the screens show for `O=C(CC(=O)Nc1ccccn1)Nc1ccccn1`?
BL2 CD40 inh: 8

How did COc1cccc(NC(=O)N2CC(=O)N3[C@H](C2)[C@H](c2ccc(C#CCC4CCCC4)cc2)[C@@H]3CO)c1 do in these assays?
BL2 CD40 inh: 13[25 µM]

Results for COc1ccc2c3c([nH]c2c1)[C@H](CO)N(S(C)(=O)=O)CC31CCN(C(=O)Nc2ccccc2)CC1 ?
BL2 CD40 inh: -6[25 µM]

What do the screens show for `C[C@H](CO)N1C[C@H](C)[C@H](CN(C)C(=O)C2CCOCC2)Oc2ncc(C#CCc3ccccc3)cc2C1=O`?
BL2 CD40 inh: 64*[25 µM]

How did CCCC(=O)N1CC2(CN(C(=O)C3CC3)C2)c2c(n(C)c3cc(OC)ccc23)[C@H]1CO do in these assays?
BL2 CD40 inh: 5[25 µM]

Results for C[C@H]1CN([C@@H](C)CO)C(=O)c2ccccc2-c2ccccc2CO[C@@H]1CN(C)Cc1ccccc1C(F)(F)F ?
BL2 CD40 inh: 66*[25 µM]

What do the screens show for `Cc1ccnc(NC(=O)c2ccc3c(c2)C(=O)N(CC2CCCO2)C3=O)c1` (centres undefined)?
BL2 CD40 inh: -73

Results for Cc1cc(C)c2c(N)c(C(=O)Nc3nccs3)sc2n1 ?
BL2 CD40 inh: 70*
